Experimental data: PubChem BioAssay (Tox21)
Several values for one entry are separate records, joined by “and”; a condition that tells them apart may be missing. Equal values may be shown once. Results filed as inconclusive are left out. Where a call stands in place of a potency, no number is given. The source holds several records for some structures; these can differ, active in one and inactive in another. Activity calls are given as the source filed them. Unless noted, calls come from the whole dose curve.

Assays:
[1] = qHTS assay to identify small molecule agonists of the constitutive androstane receptor (CAR) signaling pathway - cell viability counter screen (AID 1224836; active = well fitted curve in the direction sought with a large enough effect in the repeat runs; an effect the other way counts as inactive or inconclusive; note: nearly all actives have a fitted effect of over 45% in size; note: potency is the fitted concentration of half-maximal effect); details: HepG2-CYP2B6-hCAR viability, CellTiter-Fluor, 23 h, PK11195 added to every well; series mostly up to 92.4 µM
Outline: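 Counter screen multiplexed with the CAR reporter readout: HepG2 cells co-transfected with hCAR and the CYP2B6-2.2kb construct receive a 15-concentration compound series and 0.75 uM PK11195 (final), then CellTiter-Fluor fluorescence is read after 23 h.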

[2] = qHTS assay to identify small molecule antagonists of the constitutive androstane receptor (CAR) signaling pathway - cell viability counter screen (AID 1224837; active = well fitted curve in the direction sought with a large enough effect in the repeat runs; an effect the other way counts as inactive or inconclusive; note: nearly all actives have a fitted effect of over 45% in size; note: potency is the fitted concentration of half-maximal effect); details: HepG2-CYP2B6-hCAR viability, CellTiter-Fluor, 23 h, co-treated with 50 nM CITCO; series mostly up to 92.4 µM
Outline: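 Using CellTiter-Fluor, viability is scored in HepG2 cells stably carrying hCAR and a 2.2kb CYP2B6 reporter after 23 hr compound exposure across 15 concentrations, with CITCO present at 50 nM.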

[3] = target: Nuclear receptor subfamily 1 group I member 3 (Homo sapiens) (UniProt Q14994); test: qHTS assay to identify small molecule agonists of the constitutive androstane receptor (CAR) signaling pathway (AID 1224839; active = well fitted curve in the direction sought with a large enough effect in the repeat runs; an effect the other way counts as inactive or inconclusive; note: nearly all actives have a fitted effect of over 15% in size; note: potency is the fitted concentration of half-maximal effect); details: HepG2 hCAR CYP2B6-luciferase, agonist mode, 24 h; series mostly up to 92.4 µM
Nuclear receptor subfamily 1 group I member 3 (Homo sapiens), sequence (Q14994 whole entry, looked up): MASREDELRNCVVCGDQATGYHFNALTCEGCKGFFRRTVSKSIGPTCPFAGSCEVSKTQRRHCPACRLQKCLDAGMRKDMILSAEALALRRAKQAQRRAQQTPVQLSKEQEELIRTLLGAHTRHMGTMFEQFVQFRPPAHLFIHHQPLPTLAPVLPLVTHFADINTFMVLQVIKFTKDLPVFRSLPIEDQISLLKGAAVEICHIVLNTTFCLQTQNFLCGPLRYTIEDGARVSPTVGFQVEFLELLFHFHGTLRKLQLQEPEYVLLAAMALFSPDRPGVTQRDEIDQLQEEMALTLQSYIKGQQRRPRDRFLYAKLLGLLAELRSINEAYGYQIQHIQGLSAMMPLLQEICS
Outline: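 A 15-concentration quantitative screen uses HepG2 cells co-transfected stably with human CAR and CYP2B6-2.2kb reporter. Treatment lasts 24 h with 0.75 uM PK11195 final present; ONE-Glo luminescence is the signal.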

[4] = qHTS assay to identify small molecule antagonists of the estrogen related receptor signaling pathway with the pleiotropic PPARgamma coactivator (PGC) from Tox21 10K library - cell viability counter screen (AID 1224840; active = well fitted cell-killing curve with a large enough effect in the repeat runs, not every such curve was filed as active; note: nearly all actives have a fitted effect of over 40% in size; note: potency is the fitted concentration of half-maximal effect); details: PGC/ERR reporter cells viability, CellTiter-Fluor, 17.5 h; series mostly up to 92.4 µM
Outline: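 Here the PGC/ERR cells serve as a cytotoxicity control: they are exposed to compounds for 17.5 hours at 37 C, and live-cell signal is quantified using CellTiter-Fluor fluorescence.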

[5] = target: Thyrotropin receptor (Homo sapiens) (UniProt P16473); test: qHTS assay to identify small molecule agonists of the thyroid stimulating hormone receptor (TSHR) signaling pathway (AID 1224843); details: TSHR-HEK293 cells, cAMP HTRF, agonist mode, 30 min; series mostly up to 92.4 µM; note: nearly all actives have a fitted effect of over 45% in size
Thyrotropin receptor (Homo sapiens), sequence (P16473 whole entry, looked up): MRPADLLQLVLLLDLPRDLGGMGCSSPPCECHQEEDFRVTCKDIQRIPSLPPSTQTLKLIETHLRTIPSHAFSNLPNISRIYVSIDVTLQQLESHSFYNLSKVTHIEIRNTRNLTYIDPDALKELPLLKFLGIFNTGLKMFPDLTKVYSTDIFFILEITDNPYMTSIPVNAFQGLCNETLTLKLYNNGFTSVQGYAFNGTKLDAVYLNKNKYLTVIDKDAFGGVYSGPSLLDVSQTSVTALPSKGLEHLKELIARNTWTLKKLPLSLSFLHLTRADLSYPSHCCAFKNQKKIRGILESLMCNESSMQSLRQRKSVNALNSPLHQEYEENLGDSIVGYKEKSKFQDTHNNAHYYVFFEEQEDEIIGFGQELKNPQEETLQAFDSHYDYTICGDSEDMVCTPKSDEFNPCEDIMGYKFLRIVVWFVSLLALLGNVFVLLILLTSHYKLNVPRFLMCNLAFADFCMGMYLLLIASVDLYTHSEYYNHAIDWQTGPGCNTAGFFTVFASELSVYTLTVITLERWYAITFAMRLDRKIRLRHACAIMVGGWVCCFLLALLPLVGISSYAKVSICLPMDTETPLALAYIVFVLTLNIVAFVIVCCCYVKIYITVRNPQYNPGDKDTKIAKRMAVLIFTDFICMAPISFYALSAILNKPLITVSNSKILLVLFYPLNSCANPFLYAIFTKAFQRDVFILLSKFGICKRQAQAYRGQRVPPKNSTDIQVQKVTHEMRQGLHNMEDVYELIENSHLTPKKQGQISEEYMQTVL
Outline: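 Steps: seed 800 TSHR-HEK293 cells per well; add test compound and hold 30 min at ambient temperature; dispense cAMP-d2 then anti-cAMP cryptate; incubate 1 h at ambient; measure fluorescence intensity.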

[6] = qHTS assay to identify small molecule agonists of the hypoxia (HIF-1) signaling pathway - cell viability counter screen (AID 1224844); details: HRE-bla ME-180 viability, CellTiter-Glo luminescence, 17 h; series mostly up to 76.8 µM; note: nearly all actives have a fitted effect of over 50% in size; note: potency is the fitted concentration of half-maximal effect
Outline: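 Multiplexed with the HRE beta-lactamase assay, this viability read used CellTiter-Glo luminescence (30 min, RT) on HRE-bla ME-180 cells treated 17 hrs with compounds in 0.5% dialyzed FBS medium.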

[7] = qHTS assay to identify small molecule agonists of the hypoxia (HIF-1) signaling pathway (AID 1224846; active = well fitted activation curve with a large enough effect in the signal ratio in the repeat runs, not every such curve was filed as active; the % refers to the signal ratio); details: HRE-bla ME-180 cells, beta-lactamase ratio, 17 h; series mostly up to 76.8 µM
Outline: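 Hypoxia-pathway activation was scored as increased beta-lactamase from an HRE-controlled reporter in ME-180 cells; plated at 2,000 cells per well with 0.5% dialyzed FBS, they were exposed 17 hrs to compounds and then given CCF4-AM.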

[8] = qHTS assay to identify small molecule agonists of H2AX - cell viability counter screen (AID 1224847); details: CHO-K1 viability, CellTiter-Glo luminescence, 3 h; series mostly up to 154 µM; note: nearly all actives have a fitted effect of over 30% in size; note: potency is the fitted concentration of half-maximal effect
Outline: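 We seed wild-type CHO-K1 cells overnight, treat them for 3 hr at 37C with compounds in 15-concentration series, and quantify remaining viability by CellTiter-Glo luminescence.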

[9] = qHTS assay to identify small molecule agonists of H2AX (AID 1224845; active = well fitted activation curve with a large enough effect in the signal ratio in the repeat runs, not every such curve was filed as active; the % refers to the signal ratio; note: potency is the fitted concentration of half-maximal effect); details: CHO-K1 phospho-H2AX Ser139 HTRF, 3 h; series mostly up to 154 µM
Outline: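 Wild-type CHO-K1 cells, plated overnight, exposed 3hr at 37C to 15 concentrations (0.76% DMSO final). Lysed, then HTRF anti-pH2AX (S139) cryptate and anti-H2AX-d2 antibodies, 24 hr room temperature; 665/620 nm emission read.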

[10] = qHTS assay to identify small molecule antagonists of the estrogen related receptor signaling pathway with the pleiotropic PPARgamma coactivator (PGC) from Tox21 10K library (AID 1224841; call rule not given here; note: actives are mostly falling curves and most rising ones were filed inactive; nearly all actives have a fitted effect of over 50% in size); details: PGC/ERR reporter cell line, ONE-Glo luciferase, 18 h; series mostly up to 92.4 µM
Outline: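 Each well held 2,000 PGC/ERR cells, pre-incubated six hours (37 C, 5% CO2). Test substances in DMSO were added by pin tool and left for 18 h at 37 C before luciferase detection by One-Glo.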

| Compound | Potency [1] | Potency [2] | Potency [3] | Potency [4] | Potency [5] | Potency [6] | outcome [7] | Potency [8] | Potency [9] | Potency [10] |
| --- | --- | --- | --- | --- | --- | --- | --- | --- | --- | --- |
| Nc1ccc(-c2ccc(N)cc2)cc1 | inactive | inactive | 53.9 µM (active) and inactive and 21.7 µM (active) | inactive | inactive | inactive | inactive | inactive | – | – |
| Cc1cc(Cl)ccc1OCC(=O)O | inactive | inactive | inactive | inactive | inactive | inactive | inactive | inactive | inactive | – |
| CCNc1nc(Cl)nc(NCC)n1 | inactive | inactive | inactive | inactive | inactive | 55.2 µM (active) and inactive | inactive | inactive | inactive | inactive |
| O=S(=O)(O)O | inactive | inactive | – | inactive | – | inactive | inactive | inactive | inactive | – |
| CNC | inactive | inactive | – | inactive | – | inactive | inactive | inactive | inactive | – |
| Oc1cccc2cccnc12 | – | – | – | 2.43 µM (active) and inactive | – | 1.1 µM (active) and inactive | – | inactive | 1.43 µM (active) and 3.02 µM (active) and inactive | – |
| CCCC[n+]1ccccc1C | inactive | inactive | – | inactive | – | inactive | inactive | inactive | inactive | – |
| CCCCCCCCCCCCCCCCn1cc[n+](C)c1 | – | – | – | inactive and 61.7 µM (active) and 27.4 µM (active) | inactive | inactive and 49.4 µM (active) and 31 µM (active) | inactive | – | inactive | – |
| CCCC[N+]1(C)CCCC1 | inactive | inactive | – | inactive | – | inactive | inactive | inactive | inactive | – |
| N#CS | inactive | inactive | – | inactive | – | inactive | – | inactive | inactive | – |
| CCCCCC[n+]1ccccc1 | inactive | inactive | – | inactive | – | inactive | inactive | inactive | inactive | – |
| CCCC[n+]1ccc(C)cc1 | inactive | inactive | – | inactive | – | inactive and 38.7 µM (active) | inactive | inactive and 89.3 µM (active) | inactive | – |
| CC(=O)O | inactive | inactive | – | inactive | – | inactive | inactive | inactive | inactive | – |
| C=CCOC(Cn1ccnc1)c1ccc(Cl)cc1Cl (stereo unspecified) | – | 61.1 µM (active) | – | 48.6 µM (active) and inactive | inactive | 39 µM (active) and inactive | – | 113 µM (active) and inactive | – | – |
| CN(C)[C@@H]1C(=O)C(C(N)=O)=C(O)[C@@]2(O)C(=O)C3=C(O)c4c(O)cccc4[C@@](C)(O)[C@H]3[C@H](O)[C@@H]12 | inactive | inactive | – | inactive | inactive | inactive | – | inactive | – | – |
| CCC[N+]1(C)CCCC1 | inactive | inactive | – | inactive | – | inactive | inactive | inactive | inactive | – |
| CCCCn1cc[n+](C)c1C | inactive | inactive | – | inactive | – | inactive | inactive | inactive | inactive | – |
| CCCCn1cc[n+](C)c1 | inactive | inactive | – | inactive | – | inactive | inactive | inactive | inactive | – |

| Compound | Potency [1] | Potency [2] | Potency [3] | Potency [4] | Potency [5] | Potency [6] | outcome [7] | Potency [8] | Potency [9] | Potency [10] |
| --- | --- | --- | --- | --- | --- | --- | --- | --- | --- | --- |
| COP(=O)(OC)OC=C(Cl)Cl | inactive | inactive | – | inactive | – | inactive | inactive | inactive | inactive | – |
| CCCCCCCCn1cc[n+](C)c1 | – | – | – | inactive | inactive | inactive | inactive | 56.3 µM (active) and 80 µM (active) and 90.5 µM (active) | inactive | – |
| CCCn1cc[n+](C)c1 | inactive | inactive | – | inactive | inactive | inactive | inactive | inactive | inactive | – |
| Nc1ccc(-c2ccc(N)c(Cl)c2)cc1Cl | inactive | inactive | – | inactive and 27.3 µM (active) | inactive | inactive | inactive | 101 µM (active) | – | – |
| CCCC[n+]1cccc(C)c1 | inactive | inactive | – | inactive | – | inactive | inactive | inactive | inactive | – |
| C[N+](C)(C)Cc1ccccc1 | inactive | inactive | – | inactive | inactive | inactive | inactive | inactive | inactive | – |
| CCCCCCCCCCCCCC[P+](CCCCCC)(CCCCCC)CCCCCC | 7.73 µM (active) and 9.77 µM (active) | 12.2 µM (active) and 13.8 µM (active) | – | 21.8 µM (active) and 21.9 µM (active) | inactive | 11 µM (active) and 17.5 µM (active) and inactive | inactive | 16 µM (active) and 28.6 µM (active) and 4 µM (active) | inactive | – |
| CCCCCCCCCCCCOS(=O)(=O)O | inactive | inactive | – | inactive | – | 48.3 µM (active) and inactive | inactive | inactive | inactive | – |
| CC[N+]1(C)CCCC1 | inactive | inactive | – | inactive | – | inactive | inactive | inactive | inactive | – |
| CC(Cl)(Cl)C(=O)O | inactive | inactive | – | inactive | inactive | inactive | inactive | inactive | inactive | – |
| O=C(O)COc1ccc(Cl)cc1Cl | inactive | inactive | – | inactive | – | inactive | inactive | inactive | inactive | – |
| O=C(O)CC(O)(CC(=O)O)C(=O)O | inactive | inactive | – | inactive | – | inactive | – | inactive | inactive | – |
| CCC[N+]1(C)CCCCC1 | inactive | inactive | – | inactive | inactive | inactive | inactive | inactive | inactive | – |
| CCCCCCCCCCn1cc[n+](C)c1 | – | inactive | – | inactive | – | inactive | inactive | – | inactive | – |
| O=C(O)c1nc(Cl)ccc1Cl | inactive | inactive | – | inactive | inactive | inactive | inactive | inactive | inactive | – |
| CCCCCCn1cc[n+](C)c1 | inactive | inactive | – | inactive | – | inactive | inactive | inactive | inactive | – |
| CCCCCCCCCCCCn1cc[n+](C)c1 | – | – | – | – | – | – | inactive | – | inactive | – |
| CCn1cc[n+](C)c1C | inactive | inactive | – | inactive | – | inactive | inactive | inactive | inactive | – |
